Drawing on PubChem BioAssay (EPA / NIEHS), this text covers outcome and AC50 for 40 compounds.

Values joined by “and” are separate entries in the source; they are usually repeats but may differ in a detail not shown here. Equal values may be shown once. Active and inactive are the calls of the source. The calls were made as follows: active = hit-call score of the fitted dose curve at least 0.9, where 1 is the maximum; inactive = score below 0.9.

Read-out in this test: Interleukin-8 (IL8), CXCL8 (gene 3576)
The test is described as follows: BSK_hDFCGF_IL8: BioMAP Diversity Plus: hDFCGF Assay for Interleukin-8 (IL8) Biomarker Activity (AID 2283058). As to conditions: primary human foreskin fibroblasts; actives raise or lower the signal. On the procedure:
BSK_hDFCGF is a cell-based, multiplexed-readout assay that uses foreskin fibroblast, a human skin primary cell, with measurements taken at 24 hours after chemical dosing in a 96-well plate.BSK_hDFCGF_IL8 is an assay component measured in the BSK_hDFCGF assay. It measures IL-8 antibody related to regulation of gene expression using ELISA technology.Data from the assay component BSK_hDFCGF_IL8 was analyzed into 1 assay endpoint. This assay endpoint, BSK_hDFCGF_IL8, was analyzed with bidirectional fitting relative to DMSO as the negative control and baseline of activity. Using a type of binding reporter, gain or loss-of-signal activity can be used to understand changes in the signaling as they relate to the gene CXCL8. Furthermore, this assay endpoint can be referred to as a primary readout, because this assay has produced multiple assay endpoints where this one serves a signaling function. To generalize the intended target to other relatable targets, this assay endpoint is annotated to the cytokine intended target family, where the subfamily is interleukins.
The levels of cell surface (or secreted, indicated by the prefix "s") biomarker endpoints were measured by ELISA. Overt cytotoxicity to cells in confluent adherent cultures (all systems other than the BT system) was assessed by measuring total protein levels using sulforhodamine B (SRB) staining in parallel cultures at the time of biomarker measurements, indicated as SRB endpoints. For proliferation assays for adherent cell types, individual cell types are cultured at sub-confluence and relative cell numbers quantified by SRB staining at time points optimized for each system (48 h: 3C and CASM3C systems; 72 h: BT and HDF3CGF systems; 96 h: SAg system). SRB was performed by staining cells with 0.1% SRB after fixation with 10% TCA and reading wells at 560 nm.Viability and proliferation of PBMC (T cells) was quantified by Alamar Blue reduction for the SAg and BT systems. For PBMC viability (referred to as PBMC Cytotoxicity within the assay endpoint names), cells were plated (75,000/well in a 96-well plate) and then chemical samples added for 1 h before addition of activators, SEB and TSST-1 (20 ng/mL final concentration each). Cells were incubated for 90 h. Then, Alamar Blue (20 uL/well) (Invitrogen, Cat DAL1100) was added for 6 h, and the plates were read with a fluorescence microplate reader at 546/580 nm (excitation/emission). For PBMC proliferation, cells were plated and activated as above but incubated for only 16 h prior to addition of Alamar Blue. Plates were read after 6 h.
On to `CN(C)N=O`, for which the result was inactive.
In the case of `COP(=S)(OC)Oc1ccc(Sc2ccc(OP(=S)(OC)OC)cc2)cc1`, the outcome was inactive.
The term AC50 denotes the concentration giving half of the maximal activity seen. With `CC(C)(C)c1cc(O)ccc1O`, the AC50 is 9.21 µM (active).
For `CCOP(=S)(OCC)Oc1ccc(S(C)=O)cc1` (stereo not given), the outcome was inactive.
Still for that read-out and setting: the value for `ClC1=C(Cl)[C@]2(Cl)[C@H]3[C@H]([C@H]4C=C[C@H]3C4)[C@@]1(Cl)C2(Cl)Cl` was “inactive”.
Same read-out and setting: the same measure for `CCNc1nc(NC(C)(C)C)nc(SC)n1`: “inactive”.
Consider `Nc1ncc([N+](=O)[O-])s1`, for which the result was inactive.
On the same count and under the same terms, the value for `O=C(O)C(Cl)(Cl)Cl` was “inactive”; that for `O=C(O)CCC(F)(C(F)(F)F)C(F)(F)F` was “inactive”.
Same read-out and setting: the same measure for `BrCCBr`: “inactive”; for `CC(C)CCCCCCOC(=O)c1ccccc1C(=O)OCCCCCCC(C)C`: “inactive”; for `COc1cc(OC)nc(NC(=O)NS(=O)(=O)c2ncccc2C(=O)N(C)C)n1`: “inactive”.
On the same count and under the same terms, the value for `NC(=O)O` was “inactive”.
As to `Nc1ccc(-c2ccc(N)c(Cl)c2)cc1Cl`, the outcome was inactive.
Take `OCc1ccco1`: the outcome was inactive.
Turning to `O=C(O)C(F)(F)C(F)(F)C(F)(F)C(F)(F)C(F)(F)C(F)(F)C(F)(F)C(F)(F)C(F)(F)C(F)(F)F`, the concentration at half-maximal activity (AC50) is 13.1 µM (active) and 6.18 µM (active) and 6.3 µM (active).
`Oc1c(I)cc(I)cc1I`: the result was inactive.
In the case of `CC(C)(c1ccccc1)c1ccc(O)c(C(C)(C)c2ccccc2)c1`, the AC50 was 5.4 µM (active).
`Oc1ccc(-c2ccccc2)cc1`: the outcome was inactive.
Same read-out and setting: the same measure for `CC12CC1(C)C(=O)N(c1cc(Cl)cc(Cl)c1)C2=O` (stereo not given): “inactive”; for `C[C@]12CCC(=O)C[C@@H]1CC[C@@H]1[C@@H]2CC[C@]2(C)[C@@H](O)CC[C@@H]12`: “inactive”.
With `CCC(=O)C(CC(C)N(C)C)(c1ccccc1)c1ccccc1` (stereo not given), the outcome was inactive.
The same measure, in the same setting: the value for `COP(=S)(OC)Oc1c(Cl)cc(C)cc1Cl` was “inactive”; that for `O=Cc1cccc(Oc2ccccc2)c1` was “inactive”.
Same read-out and setting: the same measure for `CCOP(=S)(OCC)Oc1nc(Cl)c(Cl)cc1Cl`: “inactive”; for `COC[C@H](C)N(C(=O)CCl)c1c(C)csc1C`: “inactive”; for `C=CC(=O)OCCCCCC(C)C`: “inactive”.
Same read-out and setting: the value for `CCOP(=S)(OCC)SCCS(=O)(=O)CC` was “inactive”.
As for `COC(=O)c1sccc1S(=O)(=O)NC(=O)Nc1nc(C)nc(OC)n1`, the result was inactive.
Still for that read-out and setting: the same measure for `O=[N+]([O-])c1ccc2c3c(cccc13)CC2`: “inactive”.
On to `O=C(OC1CCCCC1)c1ccccc1C(=O)OC1CCCCC1`, for which the AC50 was 34.9 µM (active).
For `ClCC(Cl)CCl`, the outcome was inactive.
Same read-out and setting: the value for `NC(=S)Nc1ccccc1` was “inactive”; that for `CCOC(=O)/C=C(C)/C=C/C[C@@H](C)CCCC(C)C` was “inactive”.
On the same count and under the same terms, the same measure for `CCOP(=S)(OCC)SCSP(=S)(OCC)OCC`: “inactive”.
Consider `CCN1CCC2(CC1)COc1cc3c(cc12)N(C(=O)c1ccc(-c2ccc(-c4nnc(C)o4)cc2C)cc1)CC3`, for which the AC50 was 12.5 µM (active).
In the case of `CCCCC(CC)CO[N+](=O)[O-]` (stereo not given), the result was inactive.
Same read-out and setting: the value for `O=c1[nH]c(=O)[nH]c(=O)[nH]1` was “inactive”; that for `Nc1cccc2ccccc12` was “inactive”.
Still for that read-out and setting: the value for `COP(=S)(OC)Oc1ccc(S(=O)(=O)N(C)C)cc1` was “inactive”.
